Screens (PubChem)
KB-V1 MDR tox: kills drug-selected multidrug resistant KB-V1 cells; KB-V1 MDR cells viability, CellTiter-Glo, 72 h; Potency, µM (highest dose often 46.1 µM), usual class: cytotoxic; AID 1347076; 3.4% of 400,000 active; note: % is set by controls: 0 for no effect and ±100 for the full control effect; nearly all actives have a fitted effect of over 60% in size
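KB-V1 cells (P-gp-expressing MDR subline of KB-3-1) in phenol-red-free DMEM with 10% FBS were exposed to library compounds over a concentration series for 72 h at 37 degrees C. Viability read by CellTiter-Glo luminescence; concentration-effect curves fitted after normalization.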
MCF10A rereplic: DNA re-replication induction in MCF 10a cells. Potency, µM (highest dose often 46.1 µM), without a hit: at the top dose activity, positive = re-replication, usual class: activators. MCF 10A DNA re-replication, Hoechst nuclear intensity, 48 h. 2.9% of 350,000 active. AID 624296; note: % of control where 0% means no effect; nearly all actives have a fitted effect of over 50% in size
HT1080-NT tox: kills 2HG-producing HT-1080-NT fibrosarcoma cells. HT-1080-NT fibrosarcoma viability, CellTiter-Glo ATP luminescence, 48 h. Potency, µM (top dose mostly 46.1 µM), for the others: at the highest dose activity, negative = less viability, hits mostly cytotoxic. 1.6% of 360,000 active. AID 686970;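 note: NT is the 2HG producing partner of a matched IDH1 knockdown line; 0% = DMSO-treated cells and -100% = media-only wells without cells; nearly all actives have a fitted effect of over 55% in size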
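HT-1080-NT fibrosarcoma cells (2HG-overproducing), 750 cells/well in RPMI with 5% FBS, dosed after 2 h and incubated 48 h at 37C. CellTiter-Glo luminescence normalized to DMSO and no-cell wells; concentration-response curves fitted and classed.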
SW480 rereplic: DNA re-replication induction in SW480 cells; 1.8% of 340,000 active; SW480 DNA re-replication, Hoechst DNA content imaging, 48 h; Potency, µM (top dose mostly 46.1 µM), without a hit: top-dose re-replication activation, most hits filed as activators; note: % of control where 0% means no effect; nearly all actives have a fitted effect of over 55% in size
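250 cells/well; 23 nL cpd via pin tool; 48 hr, 37 C, 5% CO2; Hoechst 40 min; imager read of total nuclear intensity, ex 405/em 500-530 nm.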
HT1080 IDH1KD tx: kills HT-1080 cells with IDH1 knockdown; 2% of 360,000 active; Potency, µM (highest dose often 46.1 µM), inactives show at the highest dose activity, negative = toxicity, hits mostly cytotoxic; AID 686971; HT-1080 IDH1 knockdown viability, ATP luminescence, 48 h;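 note: 0% = DMSO wells and -100% = cell-free medium wells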
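In this qHTS, HT-1080 cells depleted of IDH1 are exposed for 48 h at 37 °C to compound titrations. Toxicity is scored from CellTiter-Glo luminescence, with DMSO as full viability and medium alone as none.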
KB-3-1 tox: KB-3-1 parental cell cytotoxicity | KB-3-1 viability, CellTiter-Glo ATP luminescence, 72 h | Potency, µM (series often up to 46.1 µM), actives largely listed as cytotoxic | 1.4% of 400,000 active; note: % is set by controls: 0 for no effect and ±100 for the full control effect; nearly all actives have a fitted effect of over 60% in size
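Luminescent ATP read-out (CellTiter-Glo) measures survival of drug-naive KB-3-1 cells after 72 h compound exposure at 37 °C. Titration series was screened from lowest to highest concentration, with DMSO vehicle plates as background controls.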
Numbers without * were called inactive; i = inactive; ? = inconclusive; nt = no result shown; ! = not active in a repeat; [ ] = dose if it differs, or a comment. Most compounds without a hit are left out; they make up all but 8% or so of the library. Calls come from the whole dose curve; as a rule, active = well fitted curve in the direction sought with a large enough effect; inconclusive = small, poorly fitted or top-dose-only effect, or another doubt; inactive = no such curve, though single readings can be large; an effect the other way counts as inactive or inconclusive. Potency is the fitted concentration of half-maximal effect.

SMILES	KB-V1 MDR tox	MCF10A rereplic	HT1080-NT tox	SW480 rereplic	HT1080 IDH1KD tx	KB-3-1 tox
CCOc1ccccc1NC(=O)C1CCN(S(=O)(=O)c2ccc3[nH]c4c(c3c2)CCCCC4)CC1	i	nt	nt	nt	nt	i
Nc1c(C(=O)Nc2ccccc2Cl)c2ccccn2c1C(=O)c1ccc(Cl)cc1	i	nt	nt	nt	nt	i
COc1cccc(CNC(=O)CCCn2ncn3c(cc4occc43)c2=O)c1OC	i	nt	nt	nt	nt	i
c1ccc(N2CCN(c3nc(NCc4ccco4)c4ccccc4n3)CC2)cc1	11.6µM*	?	16.4µM*	?	18.4µM*	?
O=C(CCl)Nc1cc(SCC(O)CO)cc([N+](=O)[O-])c1 (stereo not given)	?	?	1.84µM*	5.8µM*	1.64µM*	5.8µM*
Cc1oc(-c2ccccc2F)nc1CN1CCC(C(=O)NCCC2=CCCCC2)CC1	8.2µM*	5.1%	-22.5%	7.4%	-2.4%	?
O=C(CSc1nc2ncc(Cl)cc2[nH]1)c1c[nH]c2ccccc12	i	23.1µM*	-8.9%	24.8%	-4.6%	i
COc1ccc2c(c1)c(CC(=O)Nc1ccc(C(C)=O)cc1)c(C)n2C(=O)c1ccc(Cl)cc1	?	3.3%	-0.4%	-18.1%	-4.7%	i
CCCCCCn1cc(CN2CC(N3CCN(C4CCN(C)CC4)CC3)CS2(=O)=O)nn1 (stereo not given)	i	nt	12.5%	nt	15.8%	i
O=C(OCC12CC3CC(CC(C3)C1)C2)c1ccc(NCc2cc(O)ccc2O)cc1	i	25.2%	?	?	20.6µM*	?
Cc1c(NC(=O)COC(=O)C(c2ccc(Cl)cc2)C(C)C)c(=O)n(-c2ccccc2)n1C (stereo not given)	8.2µM*	3.7%	1.8%	3.8%	2.0%	?
Cc1ccc(C(=O)COC(=O)c2cccc(NC(=O)c3ccc(Cl)cc3Cl)c2)cc1	?	nt	nt	nt	nt	i
Cc1cc(NC(=O)CSc2nc(-c3ccc(Cl)cc3)cs2)no1	i	4.1%	?	22.4%	?	i
Cc1cccc(-n2cc(-c3ccccc3)c3c(N4CCOCC4)ncnc32)c1	?	?	20.6µM*	29.1%	13µM*	i
COc1cc(C(=O)NC2CCN(C)CC2)ccc1Nc1ncc2c(n1)N(Cc1ccccc1)CCC(=O)N2C	?	23.1µM*	20.6µM*	?	?	?
CC(C(=O)Nc1cc([N+](=O)[O-])ccc1Cl)N1CCN(c2ccccc2O)CC1 (stereo not given)	10.3µM*	?	?	16.1%	?	?
N=c1c(C(=O)NC2CCCC2)cc2c(=O)n3ccccc3nc2n1C1CCCC1	?	17.2%	-3.1%	16.4µM*	1.9%	?
COc1ccc(OCC(=O)NNC(=O)Cn2c(=O)cnc3ccccc32)cc1	i	3.2%	-0.3%	-11.2%	13.7%	i
Cn1c(=O)c2c(nc(NCCc3ccccc3)n2CC(=O)NCCc2ccccc2)n(C)c1=O	i	?	21.9%	-9.1%	17.8%	i
O=C1/C(=C/c2ccc([N+](=O)[O-])cc2)C=C(c2ccccc2)N1c1ccc(O)cc1	5.8µM*	18.4µM*	-15.4%	?	?	?
COc1cc(Cl)c(C)cc1NC(=O)c1ccccc1NC(=O)CN1CCN(C(C)=O)CC1	i	nt	10.5%	nt	11.1%	i
CC(=O)Nc1ccc(NC(=O)C2(C)Cc3c(-c4cccc(NC(C)=O)c4)ccnc3O2)cc1 (stereo not given)	i	nt	26.0%	nt	2.5%	i
CN1CCC(N2CCN(C3CN(C4CCCC4)S(=O)(=O)C3)CC2)CC1 (stereo not given)	?	nt	18.3%	nt	21.6%	i
CCc1cccc(C)c1NC(=O)Cn1cc2c(n1)CCCC2	i	nt	nt	nt	nt	i
COc1cc(NC(=O)CCCC(=O)OCC(F)(F)C(F)F)nc(OC)n1	i	23.1µM*	0.3%	?	-4.7%	i
SMILES	KB-V1 MDR tox	MCF10A rereplic	HT1080-NT tox	SW480 rereplic	HT1080 IDH1KD tx	KB-3-1 tox
CCCC(=O)NC(c1ccc(C(C)C)cc1)c1ccc2cccnc2c1O (stereo not given)	?	?	-9.3%	1.3µM*	?	5.17µM*
O=C(CSc1nc2cc(Cl)c(Cl)cc2[nH]1)c1ccc2c(c1)OCO2	8.2µM*	1.7%	-24.6%	-6.6%	-17.8%	14.6µM*
COc1ccc(C(=S)N2CCN(c3cccc(Cl)c3)CC2)c(OC)c1	i	7.31µM*	?	4.11µM*	?	6.51µM*
COc1ccccc1N1CCN(C(=O)c2oc3ccccc3c2N)CC1	i	nt	nt	nt	nt	i
CCN(CC)C(=O)c1sc2nc(-c3cccs3)cc(-c3ccc(Cl)cc3)c2c1N	i	?	9.2%	13µM*	11.5%	i
O=C(CCSCCC(=O)NN=Cc1ccccc1O)NN=Cc1ccccc1O	nt	16.4µM*	4.3%	-4.6%	-25.3%	nt
N=C1C(c2ccccc2)=C(O)CN1c1ccccc1	i	-3.8%	3.6%	-7.3%	1.1%	i
Nc1ncn([C@@H]2O[C@H](CO)[C@@H](O)[C@H]2O)c(=O)n1	?	?	1.64µM*	-22.4%	1.84µM*	?
O=C(c1nn(Cc2ccccc2)c(=O)c2ccccc12)N1CCN(c2ccccn2)CC1	2.31µM*	?	-11.3%	3.2%	-11.7%	i
CCCCNc1ncnc2c1cnn2-c1ccccc1	?	?	?	6.51µM*	14.6µM*	6.51µM*
COc1cc(C(CCN2CCCCC2)c2c(OC)cc(OC)c3c(-c4ccccc4)cc(=O)oc23)cc(OC)c1OC (stereo not given)	?	1.5%	-14.3%	13.2%	-21.3%	?
N/C(Cc1ccccc1)=N\OC(=O)c1cccc2ccccc12	i	15.1%	?	-320.7%	20.6µM*	?
COc1cccc(CNc2nc3cc(-c4cccc(Cl)c4)sc3c(=O)n2C)c1OC	8.2µM*	nt	-4.4%	nt	-7.2%	14.6µM*
Cc1noc(C)c1CCC(=O)Nc1c(C(C)C)cccc1C(C)C	14.6µM*	-3.8%	0.4%	-2.4%	-1.0%	i
CN(C(=O)COc1ccc2c(-c3ccccc3)cc(=O)oc2c1)C1CCS(=O)(=O)C1 (stereo not given)	i	?	-0.7%	13µM*	5.0%	i
Cc1nn(-c2ccccc2)nc1C(=O)c1c(C)[nH]n(-c2ccccc2)c1=O	20.6µM*	?	1.7%	23.3%	4.6%	16.4µM*
O=C(Nc1ccc(C(=O)OCc2cc(=O)n3ccsc3n2)cc1)c1cccc(F)c1	?	nt	nt	nt	nt	i
